# Measured values as given in PubChem BioAssay AID488969 (Vanderbilt High Throughput Screening Facility, 2010).
# Whole data set: some 110,000 compounds, median “z-score” near -0.1, cut for the highest 2% near 2. What follows is part of a selection rich in the highest values, with near analogues and random picks from the rest. The source made the active and inactive calls.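 Rule for the calls: active = z-score in the third read window above 3 or below -3; inactive = the rest.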
# Target: Metabotropic glutamate receptor 8 (Rattus norvegicus) (UniProt P70579)
# Test: rat mGluR8 modulators via GIRK flux, primary screen, cell-based, thallium flux, HTS (AID 488969)
# Details: HEK293 rat mGluR8, GIRK (G protein-gated inwardly rectifying potassium channel) thallium flux, FluoZin2; at 10 µM; stronger effect = higher value; submaximal glutamate (EC20) added with thallium
# Sequence of Metabotropic glutamate receptor 8 (Rattus norvegicus) (P70579 whole entry, looked up): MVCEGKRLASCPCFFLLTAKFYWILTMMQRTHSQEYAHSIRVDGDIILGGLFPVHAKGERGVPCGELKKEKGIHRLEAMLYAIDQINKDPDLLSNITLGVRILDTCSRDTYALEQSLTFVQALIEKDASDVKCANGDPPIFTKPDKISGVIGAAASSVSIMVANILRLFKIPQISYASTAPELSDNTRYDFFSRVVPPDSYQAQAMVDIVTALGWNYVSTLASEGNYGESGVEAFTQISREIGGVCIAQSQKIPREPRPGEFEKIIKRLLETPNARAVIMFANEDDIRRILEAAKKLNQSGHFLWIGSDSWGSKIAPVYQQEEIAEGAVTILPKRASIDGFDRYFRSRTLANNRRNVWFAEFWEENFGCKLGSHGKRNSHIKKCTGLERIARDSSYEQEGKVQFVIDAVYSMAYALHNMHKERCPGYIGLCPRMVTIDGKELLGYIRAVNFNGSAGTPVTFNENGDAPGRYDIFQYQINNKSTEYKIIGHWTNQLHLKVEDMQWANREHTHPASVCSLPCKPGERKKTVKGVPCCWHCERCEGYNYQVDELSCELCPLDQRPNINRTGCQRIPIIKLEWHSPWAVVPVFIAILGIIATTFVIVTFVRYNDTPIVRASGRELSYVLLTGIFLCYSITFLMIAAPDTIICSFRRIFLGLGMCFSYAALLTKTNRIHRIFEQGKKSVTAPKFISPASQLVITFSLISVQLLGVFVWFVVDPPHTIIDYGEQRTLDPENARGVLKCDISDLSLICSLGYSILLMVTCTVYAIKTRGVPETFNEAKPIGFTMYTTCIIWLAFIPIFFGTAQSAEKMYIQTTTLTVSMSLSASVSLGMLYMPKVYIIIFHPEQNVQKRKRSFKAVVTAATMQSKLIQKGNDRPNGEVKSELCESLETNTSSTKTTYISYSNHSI
row,SMILES,z-score
1,CN(c1ccc([N+](=O)[O-])cc1C(=O)Nc1ccccc1)C1CCCCC1,-0.377
2,CCOC(=O)c1c(NC(=O)c2ccco2)sc2c1CCCCC2,-0.506
3,CCCN(CCC)CCCNC(=O)c1cc2c(=O)n(C)c3ccccc3c2n1C,4 (active)
4,COc1ccc(CN2C(=O)c3ccccc3C(/C=N/OCc3ccc(Cl)cc3)C2=O)cc1 (configuration not stated),0.378
5,O=C(NC(=S)N1CCCc2ccccc21)c1ccc(Br)cc1,9.56 (active)
6,O=C(NNC(=O)c1ccccc1-n1cccc1)c1ccc(Cl)cc1Cl,0.632
7,O=C(CCNC(=O)c1ccccc1Cl)Nc1cccc(C(F)(F)F)c1,-0.204
8,CC1CCCCC1n1c(=S)[nH]c2ccccc2c1=O (configuration not stated),16.2 (active)
9,CC(C)NS(=O)(=O)c1cccc2nsnc12,-0.236
10,COc1cc(C2C(Oc3ccccc3C)C(=O)N2Cc2ccc(F)cc2)cc(OC)c1OC (configuration not stated),-0.106
11,CC1CCN(C(=S)NC(=O)c2ccccc2)CC1,4.42 (active)
12,O=C(O)c1cc(=O)c2cc(Cl)ccc2o1,-0.147
13,COc1ccc(N(CC(O)CN2C(=O)NC(C)(C)C2=O)S(=O)(=O)c2ccccc2)cc1 (configuration not stated),-0.294
14,CC(=O)Nc1nnc(C)s1,3.66 (active)
15,C=CCNC(=S)NNC(=O)c1ccc(OCCCC)cc1,-0.162
16,O=S(=O)(Nc1ccc(Cc2ccncc2)cc1)c1cccs1,-0.0895
17,Cc1ccc(NC(=O)COC(=O)C2CC3C=CC2C3)cc1S(=O)(=O)N1CCCCC1 (configuration not stated),2.02
18,COc1ccc(CNC(=O)c2c(C)nc3ccccn23)cc1,-0.0334
19,COc1cc(-n2c(C)nc3cc(C(=O)NCCN4CCOCC4)ccc32)cc(OC)c1OC,-0.57
20,O=C(NC(=S)Nc1ccccc1N1CCCCC1)c1cccs1,-0.0387
21,CCn1cnc2sc(C(=O)N3CCN(Cc4ccc5c(c4)OCO5)CC3)c(C)c2c1=O,2.58
22,CC(=O)CSc1nc(N)c(C#N)c(-c2cccs2)c1C#N,-0.18
23,O=C(NC(=S)Nc1ncc(Br)cc1Br)c1cncc(Br)c1,0.278

row,SMILES,z-score
1,O=C(Oc1cccc([N+](=O)[O-])c1)c1cc(-c2ccccc2)nc2ccccc12,0.17
2,CCCc1cc(-c2n[nH]c(=S)n2CC(C)C)cs1,4.16 (active)
3,O=C(NNc1c2ccccc2nc2ccccc12)c1cccc(O)c1,-0.199
4,O=C(NC(=S)Nc1ccccn1)c1cncc(Br)c1,0.829
5,O=C1N/C(=C/c2ccc(N3CCCC3)cc2)C(=O)N1c1ccccc1,-0.886
6,Cc1cc(C)c2c(N)c3ccccc3nc2n1,-0.0162
7,CCCCCCCCc1nc(=S)[nH][nH]1,15.3 (active)
8,CCOC(=O)c1c(-c2ccccc2)[nH]c2ccc(O)cc12,-0.821
9,COc1ccc(-c2ccc(/C=C3/C(=N)N4C=CSC4=NC3=O)o2)c([N+](=O)[O-])c1,0.455
10,CCOC(=O)c1ccc(NC(=S)NCCC2=CCCCC2)cc1,-0.19
11,COc1ccc(C(=O)c2ccc(CC#N)s2)cc1,-0.0619
12,CCN1C(=O)/C(=C\c2ccc3c(c2)OCO3)C(C(=O)OC)=C1C,-0.35
13,CCc1ccc(N=c2c([N+](=O)[O-])nn(-c3ccccc3)n2O)cc1,-0.133
14,C=C(C)CNC(=S)N/N=C(\C)c1ccc(-n2ccnc2)cc1,-0.342
15,C=COCCNC(=O)Nc1ccc(Cl)cc1Cl,0.104
16,COc1ccccc1NC(=O)c1ccc(S(=O)(=O)N2CCOCC2)cc1,0.986
17,O=c1c2c(nc3c(-c4ccccc4)c[nH]n13)CCC2,-0.819
18,CCCn1nnnc1NCc1cccn1C,1.98
19,COc1ccc(-n2nc3ccccc3n2)cc1,0.249
20,CC1=NN(C(=O)Cc2ccc(C)cc2)C(O)(c2cccnc2)C1 (configuration not stated),0.145
21,CCOc1ccc(C(=O)Nc2nc(C)cc(C)n2)cc1[N+](=O)[O-],-0.36
22,CC1(C)CC(=O)C2=C(C1)Oc1ncn(CCO)c(=N)c1C2c1ccccc1 (configuration not stated),0.471
23,Nn1c(SCC(=O)Nc2ccc3c(c2)OCCO3)nnc1-c1ccccn1,-0.0196

row,SMILES,z-score
1,O=C(Nc1ccc(Cl)cc1)N1CCCN(Cc2ccccc2F)C1,-0.218
2,Cc1ccccc1C(=O)NNC(=S)NC(=O)c1ccccc1,3.78 (active)
3,Cc1cc(O)c(C(C[N+](=O)[O-])c2ccc(Cl)cc2)c(=O)o1 (configuration not stated),0.103
4,COc1cccc(NC(=O)CCCn2c(=S)[nH]c3ccccc3c2=O)c1,3.39 (active)
5,O=C(Nc1nccs1)C1C2/C=C\CCCCC21 (configuration not stated),0.175
6,Cc1ccccc1NC(=S)NC(C)CCc1ccccc1 (configuration not stated),0.22
7,COc1ccc(/C=C/C(=O)NC(C)C)cc1Br,-0.339
8,CC(C)c1ccccc1N=C1SCCN1C1CCS(=O)(=O)C1 (configuration not stated),0.193
9,CC(OC(=O)CCCN1C(=O)c2ccccc2C1=O)C(=O)Nc1ncc(Cl)cc1Cl (configuration not stated),2.08
10,COc1cccc(CC(NC(C)=O)C(=O)NC2CCN(c3c4c(nc5ncnn35)CCC4)CC2)c1 (configuration not stated),0.172
11,COCCCNC(=O)c1cc2c(=O)n(C)c3ccccc3c2n1C,-0.127
12,Cc1ccc(C(=O)Nc2nc(=O)n(C(=O)C3CC3)s2)cc1,-0.185
13,CCOc1ccccc1NC(=O)c1cccc(NC(=O)CC(c2ccccc2)c2ccccc2)c1,-0.177
14,CCNC(=S)N(Cc1ccco1)Cc1cc2cc3c(cc2[nH]c1=O)OCCO3,0.158
15,Cn1c(=O)[nH]c2cc(Cl)cnc21,0.0453
16,O/N=C/c1cc(Br)ccc1OCc1ccc(F)cc1,-0.142
17,OCCCN=c1cc(-c2ccccc2)oc2ccc(Cl)cc12,3.32 (active)
18,Fc1ccc(NC(=S)N2CCCCC2)cc1,0.208
19,CCOC(=O)c1c(NC(=O)COc2cccc3c2CCN(CC)C3=O)sc2c1CCC2,-0.925
20,CC(C)c1ccc(OCC(=O)N(c2ccccn2)C2CCCCC2)cc1,-0.397
21,CCN(CC)CC(O)COc1ccc2c(c1)c(C(C)=O)c(C)n2-c1ccccc1 (configuration not stated),2.25
